In PubChem BioAssay (NCATS) one finds Potency data, which are given here for 24 compounds.

Assay [1] in a line: NS1 protein of Zika virus - qHTS assay to identify small molecule inhibitors in human HEK 293 cells (AID 1347053). Note: nearly all actives have a fitted effect of over 55% in size. Summed up: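 Compound-treated (1 h pre-infection) HEK 293 cells infected with ZIKV MR766, MOI = 0.5; after 24 h at 37 C, NS1 read by TR-FRET; data normalized to uninfected and infected controls.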
(qHTS replaces the single test concentration by a dilution series.)

A short description of assay [2]: qHTS of pediatric cancer cell lines to identify multiple opportunities for drug repurposing: Primary screen for DAOY cells (AID 1347090). Note: nearly all actives have a fitted effect of over 55% in size. The essentials:
(§1)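 Cell viability, CellTiter-Glo luminescence; 500-1,000 cells/well, 8- or 11-point titration, 48 h compound exposure at 37 degrees C, 5% CO2. Controls: DMSO neutral, bortezomib 2.3 µM final as positive.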

Assay [3] can be described thus: qHTS of pediatric cancer cell lines to identify multiple opportunities for drug repurposing: Primary screen for SJ-GBM2 cells (AID 1347091). The essentials:
as §1

The nature of assay [4]: qHTS of pediatric cancer cell lines to identify multiple opportunities for drug repurposing: Primary screen for A673 cells (AID 1347092). Note: nearly all actives have a fitted effect of over 45% in size. The essentials:
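Luminescence from CellTiter-Glo, taken after 15 min at room temperature, served as the proxy for metabolically active cells following 48 h treatment. Both potency and efficacy were taken from curves fitted to the titration data.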

Assay [5] in a line: qHTS of pediatric cancer cell lines to identify multiple opportunities for drug repurposing: Primary screen for SK-N-MC cells (AID 1347093). Summed up: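 Metabolically active cells were quantified by ATP-dependent luminescence (CellTiter-Glo, 15 min at room temperature) following 48 h treatment. Cells had been plated at 500-1,000 per well and settled for 5 h beforehand.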
Assay [6] in a line: qHTS of pediatric cancer cell lines to identify multiple opportunities for drug repurposing: Primary screen for TC32 cells (AID 1347089). Note: nearly all actives have a fitted effect of over 60% in size. The essentials:
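qHTS, TC32, 48 h drug treatment, CellTiter-Glo luminescence as a proxy for metabolically active cells; primary top concentration 46 µM (MIPE 11-pt, NPC 8-pt); confirmatory 11-pt.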

Values joined by “and” are separate entries in the source; they are usually repeats but may differ in a detail not shown here. Identical values can stand only once. Records with an inconclusive call do not appear. Active and inactive are the calls of the source. Calls come from the whole dose curve; as a rule, active = well fitted curve in the direction sought with a large enough effect; inconclusive = small, poorly fitted or top-dose-only effect, or another doubt; inactive = no such curve, though single readings can be large; an effect the other way counts as inactive or inconclusive.
Potency is the fitted concentration of half-maximal effect.

Turning to `C[C@@H](O)[C@H]1C(=O)N2C(C(=O)O)=C(S[C@@H]3CN[C@H](C(=O)N(C)C)C3)[C@H](C)[C@H]12`, the Potency entry in assay [1], in assay [2], in assay [3], in assay [4] and in assay [5] was “inactive” throughout.
As for `COc1cc2nc(-c3ccc(N4CCN(C)CC4)cc3)nc(NCCN3CCOCC3)c2cc1OC`, the Potency is 0.332 µM (active) in assay [1]; 0.0743 µM (active) in assay [2]; 0.148 µM (active) in assay [3]; 0.0235 µM (active) in assay [4]; 0.0372 µM (active) in assay [5].
As to `COc1cc2c(cc1OC)CN(CCc1ccc(NC(=O)c3cc(OC)c(OC)cc3NC(=O)c3cnc4ccccc4c3)cc1)CC2`, the Potency result in assay [1], in assay [2] and in assay [3] was “inactive” in each case. Moreover, the Potency in assay [5] is 10.5 µM (active).
`NC(=O)c1ccc2nc(-c3ccc(Oc4ccc(Cl)cc4)cc3)[nH]c2c1`: the Potency result in assay [1] and in assay [3] was “inactive” in each case.
Turning to `O=C1C(Cl)=C(NCCN2CCOCC2)C(=O)c2ncccc21`, the Potency was 9.35 µM (active) in assay [1]; 11.8 µM (active) in assay [2]; 6.62 µM (active) in assay [3]; 1.87 µM (active) in assay [4]; 7.43 µM (active) in assay [5].
As to `OC[C@H]1O[C@@H](n2cnc3c2NC=NC[C@@H]3O)C[C@H]1O`, the Potency result in assay [1] and in assay [3] was “inactive” in each case.
Turning to `C[C@]12CCC3c4ccc(O)cc4CCC3C1CCC2=O` (stereo partly specified), the Potency entry in assay [1], in assay [6] and in assay [5] was “inactive” each time.
For `COC1CCC(N(C(=O)C2CCC(C)CC2)c2cc(C3=CCCCC3)sc2C(=O)O)CC1` (stereo unspecified), the Potency entry in assay [1], in assay [6] and in assay [4] was “inactive” each time. For the same compound, the Potency in assay [5] was 23.5 µM (active).
As to `CC[C@@]1(O)C[C@H](O[C@H]2C[C@H](N(C)C)[C@H](O[C@H]3C[C@H](O)[C@H](O[C@H]4CCC(=O)[C@H](C)O4)[C@H](C)O3)[C@H](C)O2)c2c(cc3c(c2O)C(=O)c2c(O)cccc2C3=O)[C@@H]1C(=O)OC`, the Potency result in assay [1] was “inactive”. For the same compound, the Potency is 0.372 µM (active) in assay [3], 4.69 µM (active) in assay [4] and 18.7 µM (active) in assay [5].
In the case of `O=C(Nc1cc(Cl)cc2c1[nH]c1cnccc12)c1cccnc1`, the Potency result in assay [1] and in assay [6] was “inactive” each time. Besides, the Potency was 14.8 µM (active) in assay [4] and 4.18 µM (active) in assay [5].
For the compound `Cc1ccc(F)c(NC(=O)Nc2ccc(-c3cccc4[nH]nc(N)c34)cc2)c1`, the Potency entry in assay [1] was “inactive”. Further, the Potency in assay [2] is 23.5 µM (active); in assay [3] it was 23.5 µM (active); in assay [4], 14.8 µM (active); in assay [5], 20.9 µM (active).
For the compound `CC[C@H]1OC(=O)[C@H](C)[C@@H](O[C@H]2C[C@@](C)(OC)[C@@H](O)[C@H](C)O2)[C@H](C)[C@@H](O[C@@H]2O[C@H](C)C[C@H](N(C)C)[C@@H]2O)[C@](C)(O)C[C@@H](C)CN(C)[C@H](C)[C@@H](O)[C@]1(C)O`, the Potency entry in assay [1], in assay [3], in assay [4] and in assay [5] was “inactive” each time.
In the case of `Cc1ccccc1C(C(=O)NC1CCCCC1)N(C(=O)Cn1ccnc1C)c1cccc(F)c1` (stereo unspecified), the Potency result in assay [1], in assay [2], in assay [3] and in assay [4] was “inactive” in each case. The Potency in assay [5] is 23.5 µM (active).
With `CN(C)Cc1cccc(N=C(c2ccccc2)c2c(O)[nH]c3cc(C(=O)N(C)C)ccc23)c1`, the Potency entry in assay [1] is “inactive”. In addition, the Potency in assay [2] was 2.96 µM (active); in assay [3], 18.7 µM (active); in assay [5] it was 14.8 µM (active).
For `O=c1c(-c2ccc(O)cc2)coc2cc(OC3O[C@H](CO)[C@H](O)[C@H](O)[C@H]3O)cc(O)c12` (stereo partly specified), the Potency result in assay [1] and in assay [3] was “inactive” each time. Moreover, the Potency in assay [4] and in assay [5] was 2.96 µM (active) each time.
Regarding `O=C(O)c1ccc(-c2cc3cccnc3c(-c3ccc4nonc4c3)n2)cc1`, the results for the Potency in assay [1], in assay [4] and in assay [5] were 23.5 µM (active), 18.7 µM (active) and 3.32 µM (active), respectively. Further, the Potency entry in assay [6] was “inactive”.
On to `CC1(C)S[C@H]2[C@H](NC(=O)[C@@H](N)c3ccc(O)cc3)C(=O)N2[C@@H]1C(=O)O`, for which the Potency entry in assay [1] is “inactive”. Also, the Potency is 9.35 µM (active) in assay [2], 16.6 µM (active) in assay [3], 0.935 µM (active) in assay [4] and 0.743 µM (active) in assay [5].
Regarding `COc1ccc2c(Oc3ccc(NC(=O)c4c(C)n(CC(C)(C)O)n(-c5ccccc5)c4=O)cc3F)ccnc2c1`, in assay [1], the Potency result is “inactive”. Further, the Potency in assay [3] was 0.059 µM (active); in assay [4], 23.5 µM (active); in assay [5], 14.8 µM (active).
Take `CC[C@]1(O)C[C@@H]2CN(CCc3c([nH]c4ccccc34)[C@@](C(=O)OC)(c3cc4c(cc3OC)N(C)[C@H]3[C@@](O)(C(=O)OC)[C@H](OC(C)=O)[C@]5(CC)C=CCN6CC[C@]43[C@@H]65)C2)C1`: the Potency entry in assay [1] was “inactive”. Further, the Potency was 26.6 nM (active) and 133 nM (active) in assay [2]; 0.075 µM (active) in assay [3]; 21.1 nM (active) and 133 nM (active) in assay [4]; 33.5 nM (active) and 106 nM (active) in assay [5].
With `COC[C@@H](c1ccc(C(F)(F)F)cc1)N1CCN(C2(C)CCN(C(=O)c3c(C)ncnc3C)CC2)C[C@H]1C`, the Potency entry in assay [1] and in assay [6] was “inactive” throughout. In addition, the Potency in assay [5] was 3.32 µM (active).
In the case of `CC(C)OC(=O)CCCC=CC[C@@H]1[C@H](C=C[C@@H](O)COc2cccc(C(F)(F)F)c2)[C@H](O)C[C@@H]1O`, the Potency result in assay [6] and in assay [4] was “inactive” throughout. Also, the Potency in assay [3] was 23.5 µM (active).
For the compound `O=C(CCCCCCC(=O)Nc1ccccc1)NO`, the Potency in assay [6] was 6.64 µM (active) and 14.7 µM (active); in assay [2] it was 4.22 µM (active) and 5.9 µM (active); in assay [3], 1.33 µM (active) and 1.87 µM (active); in assay [5], 1.48 µM (active).
Turning to `COc1cc2ncnc(Nc3ccc(F)c(Cl)c3)c2cc1OCCCN1CCOCC1`, the Potency in assay [6] was 38 µM (active); in assay [2], 4.29 µM (active); in assay [3], 1.71 µM (active) and 8.41 µM (active); in assay [4], 1.71 µM (active) and 21.1 µM (active); in assay [5], 1.91 µM (active) and 26.6 µM (active).
Consider `Oc1ccc(C2=Cc3ccc(O)cc3OC2)cc1`, for which the Potency in assay [1] is 10.5 µM (active); in assay [3], 5.26 µM (active); in assay [5] it was 1.66 µM (active).
